Reference: PubChem BioAssay AID1159580 (chemical genetic matrix, 2015)
Out of some 5,500 compounds screened, about 2,000 (36%) were called active. Inconclusive results (about 18%) are left out. Cut-off read from the data, not from the text of the source: active = normalized growth mostly below about 0.91 (no sharp cut-off); inconclusive = no clear call, values can overlap the other calls; inactive = mostly above about 0.92. Some of the results follow.

Assay: chemical genetic growth profiling, strain panel (AID 1159580);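 note: tested at 20 µM; growth read once vehicle control cultures reached saturation at 30 °C; 1 = growth at the plate median or of vehicle wells; lower values mean less growth of the strain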
Details: S. cerevisiae deletion strains, growth OD

Measured: normalized growth

CC(=O)c1ccc2c(c1)N(CCCN(C)C)c1ccccc1S2
inactive: locus YAL021C, strain ccr4, active compounds read low 0.962 | locus YAL026C, strain drs2, active compounds read low 0.981 | locus YAL030W, strain snc1, active compounds read low 1 | locus YBL061C, strain skt5, active compounds read low 0.992 | locus YBR009C, strain hhf1, active compounds read low 1 | locus YBR023C, strain chs3, active compounds read low 1.01 | locus YBR171W, strain sec66, active compounds read low 0.988 | locus YBR231C, strain swc5, active compounds read low 0.994 | locus YBR279W, strain paf1, active compounds read low 0.988 | locus YCL011C, strain gbp2, active compounds read low 0.976 | locus YCL016C, strain dcc1, active compounds read low 0.995 | locus YCL061C, strain MRC1, active compounds read low 0.983 | locus YCL069W, strain vba3, active compounds read low 0.988 | locus YCR088W, strain abp1, active compounds read low 0.978 | locus YDL005C, strain med2, active compounds read low 0.989 | locus YDL040C, strain nat1, active compounds read low 0.99 | locus YDR001C, strain nth1, active compounds read low 0.983 | locus YDR069C, strain doa4, active compounds read low 0.99 | locus YDR137W, strain rgp1, active compounds read low 1.09 | locus YDR159W, strain sac3, active compounds read low 1.01 | locus YDR195W, strain ref2 1 | locus YDR297W, strain sur2, active compounds read low 0.984 | locus YDR334W, strain swr1, active compounds read low 0.959 | locus YDR335W, strain msn5, active compounds read low 0.968 | locus YDR392W, strain spt3, active compounds read low 0.994 | locus YEL003W, strain gim4, active compounds read low 0.986 | locus YEL037C, strain rad23, active compounds read low 0.939 | locus YEL061C, strain CIN8 (second series), active compounds read low 0.984 | locus YER015W, strain faa2, active compounds read low 0.98 | locus YER016W, strain bim1, active compounds read low 0.989 | locus YER111C, strain swi4, active compounds read low 0.994 | locus YER155C, strain BEM2 (second series), active compounds read low 0.995 | locus YFR010W, strain ubp6, active compounds read low 0.974 | locus YGL167C, strain pmr1, active compounds read low 0.987 | locus YGL173C, strain kem1, active compounds read low 0.973 | locus YGL227W, strain vid30, active compounds read low 0.991 | locus YGL240W, strain doc1, active compounds read low 1 | locus YGL253W, strain hxk2, active compounds read low 0.993 | locus YHR013C, strain ard1, active compounds read low 0.947 | locus YHR027C, strain rpn1, active compounds read low 0.986 | locus YHR030C, strain SLT2, active compounds read low 0.966 | locus YHR079C, strain IRE1, active compounds read low 0.963 | locus YHR142W, strain chs7, active compounds read low 0.943 | locus YJL092W, strain hpr5, active compounds read low 0.934 | locus YJL095W, strain BCK1 (second series), active compounds read low 1 | locus YJL095W, strain BCK1, active compounds read low 1 | locus YJL115W, strain asf1, active compounds read low 0.974 | locus YJL129C, strain trk1, active compounds read low 0.981 | locus YJL154C, strain vps35, active compounds read low 0.987 | locus YJL164C, strain tpk1, active compounds read low 0.99 | locus YJL166W, strain qcr8, active compounds read low 0.997 | locus YJL187C, strain SWE1, active compounds read low 0.998 | locus YJR066W, strain TOR1, active compounds read low 0.923 | locus YKL160W, strain elf1, active compounds read low 0.976 | locus YKR026C, strain gcn3, active compounds read low 0.979 | locus YKR091W, strain srl3, active compounds read low 0.992 | locus YLL001W, strain dnm1, active compounds read low 0.973 | locus YLL026W, active compounds read low 0.996 | locus YLL041C, strain sdh2, active compounds read low 0.98 | locus YLR027C, strain aat2, active compounds read low 0.995 | locus YLR113W, strain HOG1, active compounds read low 0.995 | locus YLR221C, strain rsa3, active compounds read low 0.979 | locus YLR258W, strain gsy2, active compounds read low 0.995 | locus YLR262C, strain YPT6 (second series), active compounds read low 1.06 | locus YLR320W, strain mms22, active compounds read low 1.01 | locus YLR342W, strain FKS1, active compounds read low 0.99 | locus YLR357W, strain rsc2, active compounds read low 1.01 | locus YLR370C, strain arc18, active compounds read low 0.984 | locus YLR384C, strain iki3, active compounds read low 0.987 | locus YML120C, strain ndi1, active compounds read low 0.969 | locus YMR058W, strain fet3, active compounds read low 0.967 | locus YMR125W, strain sto1, active compounds read low 1.02 | locus YMR129W, active compounds read low 0.991 | locus YMR205C, strain PFK2, active compounds read low 1.02 | locus YMR231W, strain pep5, active compounds read low 0.996 | locus YNL071W, strain lat1, active compounds read low 0.995 | locus YNL183C, strain NPR1, active compounds read low 0.947 | locus YNL209W, strain ssb2, active compounds read low 0.99 | locus YNL248C, strain rpa49, active compounds read low 0.956 | locus YNL322C, strain KRE1 (second series), active compounds read low 0.987 | locus YNR049C, strain mso1, active compounds read low 0.989 | locus YOR001W, strain rrp6, active compounds read low 0.975 | locus YOR070C, strain gyp1, active compounds read low 0.992 | locus YOR080W, strain dia2, active compounds read low 0.983 | locus YOR083W, strain WHI5, active compounds read low 0.971 | locus YOR106W, strain vam3, active compounds read low 0.972 | locus YOR231W, strain MKK1, active compounds read low 0.972 | locus YOR265W, strain rbl2, active compounds read low 0.995 | locus YOR270C, strain vph1, active compounds read low 0.958 | locus YOR290C, strain snf2, active compounds read low 1.02 | locus YPL051W, strain arl3, active compounds read low 0.994 | locus YPL078C, strain atp4, active compounds read low 1 | locus YPL106C, strain sse1, active compounds read low 0.973 | locus YPL240C, strain hsp82, active compounds read low 0.997 | locus YPL256C, strain CLN2, active compounds read low 0.954
